PNC inhibitor = perinucleolar compartment assembly inhibition | AID 2417 | 140,000 tested, 3.1% active | PC3M PTB-GFP, PNC prevalence imaging, 16 h; active compounds read low | activity change (PNC), negative = inhibition, % at 10 µM;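 active = readout at or below -70, meaning at least 70% loss of cells showing the perinucleolar compartment, a nuclear body marking cancer cells; inconclusive = readout between -30 and a set limit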;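 also: plate controls were DMSO wells for no effect and camptothecin positive control wells for full effect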
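PC3M cells stably expressing PTB-GFP, 750–1000 cells/well, treated 16 h at 37 °C with compound (23 nl of library stock), in duplicate. After paraformaldehyde fixation and Hoechst stain, imaged at 20x; PNC prevalence scored by image analysis.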
LMNA splice mod = changes lamin A minigene splicing in HeLa cells | HeLa LMNA splicing GFP/RFP minigene ratio, 48 h | Potency, µM (series often up to 46.1 µM), for inactives: top-dose ratio change, negative = inhibition, actives largely listed as inhibitors | 200,000 tested, 0.01% active; active = well fitted inhibition curve with a large enough effect in the signal ratio, with a control signal flat, not every such curve was filed as active; inconclusive = small, poorly fitted or top-dose-only effect, or effect the other way, or a change in a side signal; the % refers to the signal ratio; also: potency is read from the fitted curve at half-maximal effect
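Read-out is the ratio of GFP to DsRed2 object intensity, acquired by 488 nm laser-scanning cytometry on HeLa lamin A-EGFP minigene reporter cells. Compound incubation 48 hrs at 37 °C in Opti-MEM with 2% FBS; DMSO 0.5% final.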
ALOX12 inhib = blocks human 12-lipoxygenase activity; 150,000 tested, 0.12% active; Potency, µM (doses to about 57.1 µM), for inactives: at the highest dose activity change, negative = inhibition, usual class: inhibitors; purified 12-hLO, xylenol orange hydroperoxide absorbance; active = well fitted inhibition curve with a large enough effect; inconclusive = small, poorly fitted or top-dose-only effect; also: potency is read from the fitted curve at half-maximal effect; nearly all actives have a fitted effect of over 55% in size
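Hydroperoxide formation by human 12-lipoxygenase from 40 uM arachidonic acid was followed colorimetrically via ferric-xylenol orange complex, using the 573/405 nm absorbance ratio. Enzyme concentration was 150 nM, with 30 min reaction at room temperature.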
ALDH1A1 block = inhibitors of human aldehyde dehydrogenase 1A1; Purified ALDH1A1, NADH fluorescence, propionaldehyde substrate; AID 1030; 220,000 tested, 7.3% active; Potency, µM (titrated, usually from 75.3 µM), for inactives: at the highest dose activity, negative = inhibition, most hits filed as inhibitors; P00352;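 also: potency is read from the fitted curve at half-maximal effect; plate controls were no enzyme wells and a reference inhibitor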
Target sequence (P00352 whole entry, looked up): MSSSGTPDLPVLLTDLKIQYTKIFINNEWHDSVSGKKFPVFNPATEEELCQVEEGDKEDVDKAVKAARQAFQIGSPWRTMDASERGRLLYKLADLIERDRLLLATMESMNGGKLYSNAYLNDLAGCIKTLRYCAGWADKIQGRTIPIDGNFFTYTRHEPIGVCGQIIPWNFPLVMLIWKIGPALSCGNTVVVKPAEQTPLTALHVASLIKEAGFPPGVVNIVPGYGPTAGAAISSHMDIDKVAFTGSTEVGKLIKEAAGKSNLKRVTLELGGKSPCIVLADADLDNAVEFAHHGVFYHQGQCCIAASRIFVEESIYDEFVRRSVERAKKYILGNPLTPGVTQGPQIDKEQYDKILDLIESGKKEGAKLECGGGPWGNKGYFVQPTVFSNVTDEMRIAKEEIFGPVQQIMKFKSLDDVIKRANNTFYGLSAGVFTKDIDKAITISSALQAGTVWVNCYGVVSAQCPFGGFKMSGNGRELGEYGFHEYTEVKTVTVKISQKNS
HPGD block = HPGD (human) dehydrogenase inhibition; P15428; purified HPGD, NADH fluorescence kinetic, PGE2 substrate; Potency, µM, for inactives: at the highest dose activity change, negative = inhibition, most hits filed as inhibitors; 150,000 tested, 4.3% active; AID 894; also: potency is read from the fitted curve at half-maximal effect
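20 nM HPGD preincubated 15 min at room temperature with compound in 50 mM Tris-HCl pH 8, 0.01% Tween 20. Started with 1 mM NAD+ and 30 uM prostaglandin E2; NADH fluorescence (360/450 nm) read 5 times over 30-s intervals, last minus first.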
* hit, by the source's call; [ ] = another dose, or the depositor's remark. Most compounds without a hit are left out; they make up all but 10% or so of the library. Unless noted, calls follow the shape of the dose curve; as a rule, active = well fitted inhibition curve with a large enough effect (not every such curve was filed as active); inconclusive = small, poorly fitted or top-dose-only effect, or another doubt; inactive = no such curve, though single readings can be large or run the other way. Unless noted, % is scaled to controls: 0 for no effect and ±100 for the full control effect.

What do the screens show for `Cc1ccccc1NC(=O)CN1C(=O)S/C(=C\c2ccc(-c3cc(C(=O)O)ccc3C)o2)C1=O`?
LMNA splice mod: -15%[46 µM]; ALDH1A1 block: 28µM*

Results for COc1cccc(-c2cc(C(=O)N3CC4(C)CC3CC(C)(C)C4)no2)c1 (configuration not stated) ?
PNC inhibitor: inconclusive; LMNA splice mod: inconclusive; ALOX12 inhib: -14%; ALDH1A1 block: 13µM*; HPGD block: -17%

What do the screens show for `C=CCOC(=O)N[C@@H](c1ccccc1)[C@@H](C)[N+](=O)[O-]`?
ALDH1A1 block: 9%; HPGD block: -4%

How did CC(C)CCNC(=O)CCS(=O)(=O)c1cccc2nonc12 do in these assays?
PNC inhibitor: -23; LMNA splice mod: -1%; ALOX12 inhib: -4%; ALDH1A1 block: 10µM*; HPGD block: -7%

What do the screens show for `O=c1c2ccccc2oc2cc(O)c(C3COCC(CO)C(O)C(O)C3O)c(O)c12` (configuration not stated)?
ALOX12 inhib: 0%; ALDH1A1 block: inconclusive; HPGD block: -7%

Results for N#CCSc1nnc(COc2ccc3ccccc3c2)o1 ?
PNC inhibitor: -19; LMNA splice mod: inconclusive; ALOX12 inhib: -23%; ALDH1A1 block: -13%; HPGD block: -24%

How did O=C(c1ccccc1)c1cc(Cl)ccc1N1C(=O)C=CC1=O do in these assays?
LMNA splice mod: inconclusive; ALDH1A1 block: 10µM*

Results for COc1ccc(-c2nnc3sc(CN4C(=O)c5ccccc5C4=O)nn23)cc1 ?
PNC inhibitor: -22; LMNA splice mod: 1%; ALOX12 inhib: 1%; ALDH1A1 block: inconclusive; HPGD block: -20%

Results for COc1cccc(C2/C(=C(\O)c3ccc4c(c3)OCO4)C(=O)C(=O)N2CCN(C)C)c1OC (configuration not stated) ?
PNC inhibitor: -16; LMNA splice mod: 9%; ALOX12 inhib: -10%; ALDH1A1 block: 22µM*; HPGD block: -28%

What do the screens show for `Cc1ccc(-c2c(C(=O)NCc3ccccc3)oc(=O)c3ccccc23)cc1`?
PNC inhibitor: inconclusive; LMNA splice mod: -3%[46 µM]; ALOX12 inhib: 1%; ALDH1A1 block: inconclusive; HPGD block: -2%

How did COc1ccc(C(=O)NC(=S)Nc2nnn(C)n2)cc1 do in these assays?
PNC inhibitor: -8; LMNA splice mod: -10%; ALOX12 inhib: 0%; ALDH1A1 block: 11µM*; HPGD block: -30%

Results for O=C(CN1C(=O)CCC1=O)c1ccc(-c2ccccc2)cc1 ?
PNC inhibitor: -82*; LMNA splice mod: 12%; ALOX12 inhib: -3%; ALDH1A1 block: 3%; HPGD block: -28%

Results for CS(=O)(=O)c1ncc(Cl)c(C(=O)Nc2ccc(N3CCOCC3)cc2)n1 ?
PNC inhibitor: -8; LMNA splice mod: inconclusive; ALOX12 inhib: -1%; ALDH1A1 block: 10µM*; HPGD block: -28%

Results for Cc1ccc(CSc2nc3cccnc3n2Cc2ccc(C(=O)NC3CCCCC3)cc2)cc1 ?
LMNA splice mod: 9%[46 µM]

What do the screens show for `CC1(C)CC(=O)C2=C(C1)NC(SCC(=O)Nc1ccccc1)=C(C#N)C21CCCCC1`?
PNC inhibitor: 9; LMNA splice mod: -13%; ALOX12 inhib: 5%; ALDH1A1 block: 22µM*; HPGD block: inconclusive

Results for Cc1cc(Cl)ccc1OCCSc1nnc(-c2cccs2)o1 ?
LMNA splice mod: -1%[46 µM]

How did Cc1cc([N+](=O)[O-])nn1CC(=O)Nc1nccs1 do in these assays?
PNC inhibitor: -89*; LMNA splice mod: 13%; ALOX12 inhib: 3%; ALDH1A1 block: -1%; HPGD block: -7%

What do the screens show for `CCOC(=O)CSc1nc2cc3c(cc2cc1C)OCO3`?
LMNA splice mod: inconclusive; ALDH1A1 block: 7%

Results for COc1cc2c(cc1OC)C(COc1ccccc1OC)N(C(=O)c1ccccc1OC)CC2 (configuration not stated) ?
LMNA splice mod: -14%[46 µM]

How did CN(C)c1ncc2nc(-c3ccc(Cl)cc3)c(=O)n(C)c2n1 do in these assays?
LMNA splice mod: 12%; ALDH1A1 block: inconclusive

How did S=C(NCCc1ccccc1)Nc1ccc(Br)cc1 do in these assays?
PNC inhibitor: inconclusive; LMNA splice mod: inconclusive; ALOX12 inhib: -23%; ALDH1A1 block: 1%; HPGD block: -11%

How did Cc1cc(NC(=O)CC23CC4CC(C2)CC(CC(=O)Nc2cc(C)on2)(C4)C3)no1 do in these assays?
PNC inhibitor: -92*; LMNA splice mod: -9%; ALOX12 inhib: -1%; ALDH1A1 block: inconclusive; HPGD block: -7%

How did Cc1ccc(/C=C/C(=O)Nc2ccccc2C(N)=O)cc1 do in these assays?
PNC inhibitor: inconclusive; LMNA splice mod: inconclusive; ALOX12 inhib: 3%; ALDH1A1 block: -1%; HPGD block: 0%

Results for Cn1c(-c2ccc3c(c2)OCO3)cnc1NCc1ccccc1 ?
PNC inhibitor: -21; LMNA splice mod: 17%; ALOX12 inhib: -2%; ALDH1A1 block: inconclusive; HPGD block: 16µM*

Results for COc1cccc(Cn2c(=O)n(-c3cccc(Cl)c3C)c(=O)c3c4c(sc32)CN(C(C)=O)CC4)c1 ?
LMNA splice mod: -9%[46 µM]

Results for CCOc1ccc(NC(=O)C(c2ccccn2)N(C(=O)CCl)c2ccc(OCC)cc2)cc1 (configuration not stated) ?
PNC inhibitor: -18; LMNA splice mod: -5%; ALOX12 inhib: -6%; ALDH1A1 block: 8.9µM*; HPGD block: -13%

What do the screens show for `NCCNc1cccc2ccccc12`?
ALOX12 inhib: -4%; ALDH1A1 block: inconclusive; HPGD block: -10%

Results for O=C(NC1CCCC1)c1cc(-c2cccs2)on1 ?
PNC inhibitor: -18; LMNA splice mod: inconclusive; ALOX12 inhib: -4%; ALDH1A1 block: inconclusive; HPGD block: 13µM*

What do the screens show for `COc1ccccc1NCC(=O)N/N=C/C=C/c1ccccc1`?
PNC inhibitor: 42; LMNA splice mod: -17%; ALOX12 inhib: -4%; ALDH1A1 block: 14µM*; HPGD block: -16%

How did CC1CCCCC1NC(=O)CSc1nc2ccccc2c(=O)n1Cc1ccco1 (configuration not stated) do in these assays?
PNC inhibitor: 2; LMNA splice mod: -10%; ALOX12 inhib: 0%; ALDH1A1 block: 4%; HPGD block: -3%

How did Cc1nnc(NC(=O)CSc2cn(Cc3ccccc3)c3ccccc23)s1 do in these assays?
PNC inhibitor: -26; LMNA splice mod: 6%; ALOX12 inhib: 2%; ALDH1A1 block: inconclusive; HPGD block: -1%

Screens: PubChem, National Center for Advancing Translational Sciences (NCATS)
